Only a selection was taken, and hits are over-represented in it overall.
Bm FixLJ act = increases Burkholderia fixLJ two-component signaling; B. multivorans fixK-promoter GFP reporter, 18 h; stronger effect = higher value; z-score (concentration not given with the values); hit rate 0.3% among 29,000;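 active = replicate mean overnight rise in green fluorescent reporter signal, 3 or more SD over negative controls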
The depositor's hits bear a star.

SMILES | Bm FixLJ act
Cc1c(NC(=O)CC2CCN(Cc3ccccc3)CC2)c(N2CCCC2)nn1C | -2.9
COc1ccccc1NC(=O)CSc1oc(-c2ccco2)nc1S(=O)(=O)c1ccc(C)cc1 | -1.5
O=C1CC2(CCN(C(=O)c3ccoc3)CC2)OCCN1Cc1ccccc1 | -0.22
COCC1(N(C)C(=O)c2coc(COc3cccc(F)c3F)n2)CC1 | -0.14
CCOC(=O)c1cc(NC(=O)N(Cc2cnn(C)c2)C2CC2)ccc1Cl | -1.4
COc1ccccc1C(=O)Nc1c(C(=O)c2ccccc2)oc2ccccc12 | 3.7*
CCOc1cc(C2C(C(=O)OC)=C(C)NC3=C2C(=O)c2ccccc23)cc(Br)c1OCC (stereo unspecified) | 0.6
CCOc1ccc(-n2c(=O)c3c(C)c(C)sc3n(CC(=O)N(CC)Cc3ccccc3)c2=O)cc1 | -1.9
CCOc1cc(C2C(C(=O)OC)=C(C)NC3=C2C(=O)c2ccccc23)c(Br)cc1OC (stereo unspecified) | -0.22
O=C(CCCN1CCCCCC1)NC1COCC1Cc1ccnc2ccccc12 (stereo unspecified) | -0.78
CN1CC(=O)N2CCN(Cc3nn(C)c4cccc(Cl)c34)CC2C1=O (stereo unspecified) | -0.26
Cn1c(-c2ccccc2Cl)nc2cc(C(=O)NCCN3CCOC3=O)cnc21 | -1.6
COc1ccc(C2=NC(c3ccccc3)=Nc3ccc(C)cc3N2)cc1 | -0.44
COc1ccc(OC)c(Nc2cc(C(=O)NCc3ccccc3)c3ccccc3n2)c1 | 4.2*
CCC(C)Sc1oc(-c2ccco2)nc1S(=O)(=O)c1ccc(C)cc1 (stereo unspecified) | 5.5*
COCCn1ccnc1C1CCCN(C(=O)c2cnc3ccccc3c2)C1 (stereo unspecified) | -0.01
Cn1cc(CCCNC(=O)Nc2ccc(OCC3CCCCO3)cc2)cn1 (stereo unspecified) | 0.02
COc1ccc(NC2=C(c3ccccc3)C(=O)c3ccccc32)cc1Cl | 3.8*
CCn1cc(CN(CCOC)C(=O)NCc2ccc(C)cc2C)cn1 | -0.57
O=C1CCC2(CCN(C(=O)c3cccc(O)c3)CC2)CN1CCc1ccncc1 | -1.3
NC(=O)c1ccc(C(=O)NC2COCC2Cc2ccnc3ccccc23)cc1 (stereo unspecified) | -0.93
COCCNC(=O)CCCn1c(=O)c2cc(OC)c(OC)cc2n(CC(=O)Nc2ccc(F)cc2)c1=O | 0.67
CCCCN(C)CCCNC(=O)Cn1ncc2c3ccccc3n(Cc3cccc(Cl)c3)c2c1=O | 6.4*
Cc1ccc(NC(=O)c2ccccc2Br)c(C(=O)c2ccccc2)c1 | 0.54
CCOc1ccc(-n2c(=O)c3c(C)c(C)sc3n(CC(=O)c3ccccc3)c2=O)cc1 | 3.2*
SMILES | Bm FixLJ act
Cc1nc2ccc(C(=O)N3CCCC4(CCc5cn[nH]c54)C3)cc2[nH]1 (stereo unspecified) | -0.79
CN1CCc2nc3sc(C(=O)c4ccc(F)cc4)c(N)c3cc2C1 | 0.72
CC(C)N(Cc1ccccc1)C(=O)Cn1ncc2c3ccccc3n(Cc3ccccc3)c2c1=O | 0.03
O=C(Cn1ncc2c3ccccc3n(Cc3ccc(Cl)cc3)c2c1=O)NCCCc1ccccc1 | 1.3
CCCN1CCCC2(CCN(C(=O)CCCn3cncn3)C2)C1=O (stereo unspecified) | 0.79
CC(C)c1nc(NCC(O)c2ccccc2)c2cnn(C)c2n1 (stereo unspecified) | -0.07
COc1ccccc1NC(=O)CSc1oc(-c2cccs2)nc1S(=O)(=O)c1ccc(Br)cc1 | -1.6
CN(Cc1ccccc1)C(=O)Cn1ncc2c3ccccc3n(Cc3cccc(Cl)c3)c2c1=O | 5.5*
CN1C(C(=O)c2ccccc2)=C(NC(=O)c2ccccc2Br)c2ccccc2S1(=O)=O | 3.6*
COc1ccc(Nc2cc(C(=O)NCCCN(C)C3CCCCC3)c3ccccc3n2)cc1 | -1.1
COc1ccc(C(=O)c2oc3ccccc3c2NC(=O)c2ccc(F)cc2)cc1 | -0.26
COc1ccc(Nc2cc(C(=O)NCCc3ccc(C)cc3)c3ccccc3n2)c(OC)c1 | -0.96
Cc1ncc(C(=O)NCCC2CCCCN2S(C)(=O)=O)[nH]1 (stereo unspecified) | -1.1
CCN(CC)c1ccc2cc(-c3nnc(-c4cccc(Cl)c4)o3)c(=O)oc2c1 | -8.9
Cc1ccc(-n2c(=O)c3c(C)c(C)sc3n(CC(=O)c3ccc(Cl)cc3)c2=O)cc1C | -1.3
Cc1cccc(C2=Nc3ccccc3N=C(c3cc(Cl)ccc3O)C2)c1 | 1.4
CCCCN(CC)CCCNC(=O)Cn1ncc2c3ccccc3n(Cc3ccc(F)cc3)c2c1=O | -3.4
COc1ccc(NC(=O)CSc2oc(-c3ccco3)nc2S(=O)(=O)c2ccccc2)c(OC)c1 | 6.8*
COCCNC(=O)CCn1c(=O)c2cc(OC)c(OC)cc2n(CC(=O)Nc2ccccc2C)c1=O | 0.19
COCC1C(NC(=O)Cc2ccc3c(c2)c2ccccc2n3C)C2CCOC21 (stereo unspecified) | 0.39
CCn1ncc(Cl)c1C(=O)N1CCc2c(c(C(=O)O)nn2CC(C)C)C1 | -0.89
CCn1cc(CN(C)C(=O)c2ccc(-c3ncnn3C(C)C)cc2)cn1 | 0.8
